Counter-ions that a name gives are not always drawn.

The test system of the experiment is PBMC-derived induced microglia-like cells (piMGLC). Description: synaptosome phagocytic index relative to DMSO control (fraction of DMSO); higher = more phagocytosis. Conditions: concentration: 10 uM (2 uM for compounds listed in Table S2); pretreatment time: 24 h; assay time: 3 h.
Regarding `COc1cc2ncnc(Nc3ccc(F)c(Cl)c3)c2cc1OCCCN1CCOCC1` [Gefitinib], the synaptosome phagocytic index is 1.24.

For the compound `CCc1c2c(nc3ccc(OC(=O)N4CCC(N5CCCCC5)CC4)cc13)-c1cc3c(c(=O)n1C2)COC(=O)[C@]3(O)CC` [Irinotecan_(hydrochloride_trihydrate)], the synaptosome phagocytic index was found to be 0.682.

For `C[C@@H]1O[C@@H]1P(=O)(O)O` [Fosfomycin_(calcium)], the synaptosome phagocytic index is 0.946.

On to `Fc1ccc(-c2c3cccc(C(F)(F)F)c3nn2Cc2ccc(F)cc2Cl)cc1`, for which the synaptosome phagocytic index came to 0.581.

With `CCN1CCN(Cc2ccc(-c3cc4c(N[C@H](C)c5ccccc5)ncnc4[nH]3)cc2)CC1`, the synaptosome phagocytic index was 0.0989.

Regarding `C[C@]1(c2nc3c(C(N)=O)cccc3[nH]2)CCCN1` [Veliparib], the synaptosome phagocytic index amounted to 0.721.

In the case of `CC1OC2(CS1)CN1CCC2CC1` (stereo unspecified) [Cevimeline_(hydrochloride_hemihydrate)], the synaptosome phagocytic index was 0.63.

Take `CCCN[C@H]1CCc2nc(N)sc2C1` [Pramipexole]: the synaptosome phagocytic index was 0.882.

With `Cc1cnc(NC(=O)C2=C(O)c3ccccc3S(=O)(=O)N2C)s1` [Meloxicam], the synaptosome phagocytic index is 0.731.

For the compound `N[C@H](C(=O)O)[C@@H]1CC(Cl)=NO1` [Acivicin], the synaptosome phagocytic index is 0.68.

Regarding `CC(C)c1ccc(NC(=O)c2c(-c3cc(F)ccc3F)ccnc2N2CC[C@H](F)C2)cn1` [Nav1.1_activator_1], the synaptosome phagocytic index is 0.451.

Regarding `Cc1nc(-c2cccnc2)sc1C(=O)Nc1ccccc1-c1cn2c(CN3CCOCC3)csc2n1`, the synaptosome phagocytic index was determined as 0.157.

For the compound `FC(F)(F)c1ccc(CNc2ccc(Cc3c[nH]c4ncc(Cl)cc34)cn2)cn1` [Pexidartinib], the synaptosome phagocytic index worked out at 0.587.

Consider `CN(C)CCc1c[nH]c2ccc(Cn3cncn3)cc12` [Rizatriptan_(benzoate)], for which the synaptosome phagocytic index was found to be 1.11.

Consider `O=C(c1cc(Cc2n[nH]c(=O)c3ccccc23)ccc1F)N1CCN(C(=O)C2CC2)CC1` [Olaparib], for which the synaptosome phagocytic index came out at 0.997.

Take `Nc1cccc2c1C(=O)N(C1CCC(=O)NC1=O)C2=O` (stereo unspecified) [Pomalidomide]: the synaptosome phagocytic index amounted to 0.545.

With `C[C@H](N=C(NC#N)Nc1cccc2ncccc12)c1ccccc1`, the synaptosome phagocytic index was found to be 0.994.

Consider `Cc1cccc(C)c1OCC(=O)N[C@@H](Cc1ccccc1)[C@@H](O)C[C@H](Cc1ccccc1)NC(=O)[C@H](C(C)C)N1CCCNC1=O` [Lopinavir], for which the synaptosome phagocytic index was determined as 0.253.

Regarding `CC(=O)[C@H]1CC[C@H]2[C@@H]3CCC4=CC(=O)CC[C@]4(C)[C@H]3CC[C@]12C` [Progesterone], the synaptosome phagocytic index is 0.761.

On to `Nc1nc(NC2CC2)c2ncn([C@H]3C=C[C@@H](CO)C3)c2n1` [Abacavir_(sulfate)], for which the synaptosome phagocytic index was determined as 1.1.

Turning to `CCN1CCCC1CNC(=O)c1cc(S(N)(=O)=O)ccc1OC` (stereo unspecified) [Sulpiride], the synaptosome phagocytic index was 0.571.

For `C#Cc1cccc(Nc2ncnc3cc(OCCOC)c(OCCOC)cc23)c1` [Erlotinib_(Hydrochloride)], the synaptosome phagocytic index was 0.391.

For `CCCCCOC(=O)Nc1nc(=O)n([C@@H]2O[C@H](C)[C@@H](O)[C@H]2O)cc1F` [Capecitabine], the synaptosome phagocytic index stood at 0.837.

For `CO/N=C(\C(=O)N[C@@H]1C(=O)N2C(C(=O)O)=C(COC(C)=O)CS[C@H]12)c1csc(N)n1` [Cefotaxime_(sodium_salt)], the synaptosome phagocytic index was determined as 0.951.

For `CCC(CC)O[C@@H]1C=C(C(=O)O)C[C@H](N)[C@H]1NC(C)=O` [Oseltamivir_acid], the synaptosome phagocytic index came out at 0.782.

Take `Clc1ccc(COC(Cn2ccnc2)c2ccc(Cl)cc2Cl)c(Cl)c1` (stereo unspecified) [Miconazole_(nitrate)]: the synaptosome phagocytic index amounted to 1.09.

Turning to `N[C@@H]1CONC1=O` [D-Cycloserine], the synaptosome phagocytic index stood at 0.834.

As for `CCCC(CCC)C(=O)O` [Valproic_acid], the synaptosome phagocytic index stood at 0.68.

Turning to `CCCCC1C(=O)N(c2ccccc2)N(c2ccccc2)C1=O` [Phenylbutazone], the synaptosome phagocytic index is 0.797.

As to `NC(=O)NO` [Hydroxyurea], the synaptosome phagocytic index was 0.555.

Consider `COc1cc2ncnc(Nc3cccc(Cl)c3F)c2cc1OC(=O)N1CCN(C)C[C@H]1C` [Zorifertinib], for which the synaptosome phagocytic index was 0.285.

In the case of `CCc1c2c(nc3ccc(OC(=O)N4CCC(N5CCCCC5)CC4)cc13)-c1cc3c(c(=O)n1C2)COC(=O)[C@]3(O)CC` [Irinotecan], the synaptosome phagocytic index stood at 0.692.

Take `C[N+]1([O-])CCN(C2=Nc3cc(Cl)ccc3Nc3ccccc32)CC1` [Clozapine_N-oxide_(dihydrochloride)]: the synaptosome phagocytic index was 0.606.

Turning to `N[C@@H](CC(=O)O)C(=O)O` [L-Aspartic_acid], the synaptosome phagocytic index is 0.871.

Turning to `CC(=O)Nc1nnc(S(N)(=O)=O)s1` [Acetazolamide], the synaptosome phagocytic index is 1.03.

Consider `CNCC[C@@H](Oc1ccccc1C)c1ccccc1` [Atomoxetine_(hydrochloride)], for which the synaptosome phagocytic index came to 1.16.

Values taken from the supplement of paper PMC12339681.
